# In PubChem BioAssay AID651820 (National Center for Advancing Translational Sciences (NCATS), 2012):
# The campaign covered roughly 340,000 compounds. About 12,000 (3.5%) were called active. Not shown: some 18% with an inconclusive outcome. This excerpt belongs to a sample that is enriched for actives. Unmarked numbers belong to inactive results. The call rests on the fitted dose curve; in most records, active means well fitted inhibition curve with a large enough effect; inconclusive means small, poorly fitted or top-dose-only effect, or another doubt; inactive means no such curve, though single readings can be large or run the other way.
# Assay: qHTS Assay for Inhibitors of Hepatitis C Virus (HCV)
# Settings: Huh7.5.1 HCVcc-Cre infection, luciferase reporter, 44 h; series mostly up to 41.8 µM; activity change, negative = inhibition: at the top concentration
# How it was run: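 Infectious HCV cell culture screen: compound-treated cells (1,000/well, pre-plated 4 h) are infected with HCVcc-Cre at roughly 0.5 moi and grown 44 h. Infection is quantified by luciferase signal after 15 min substrate incubation at room temperature.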
# On the % scale 0 is the no-effect control and ±100 the full control effect; potency means the concentration at half of the fitted maximal effect.
Compound,"activity change, negative = inhibition",Potency
COc1ccc(/C=C2\SC(=S)N(CCCC(=O)NC3CCCC3)C2=O)cc1OC,-0.548%,–
CN(Cc1cccs1)C(=O)CN1C(=O)c2ccccc2S1(=O)=O,33.4%,–
CN(C(=O)CSc1cccc[n+]1[O-])C1CCCCC1,0.125%,–
CCN([C@H](CO)C(C)C)S(=O)(=O)c1ccccc1Br,0.83%,–
COc1cccc(NC(=O)CN(C)C(=O)c2cc(C3CC3)nn2-c2ccccc2)c1,-21.5%,–
COc1cccc(CNC(=O)CN2C(=O)NC(Cc3ccccc3)(c3ccccc3)C2=O)c1 (configuration not stated),6.36%,–
COc1ccc2c(c1)C(=O)CC(c1ccccc1)O2 (configuration not stated),-13.2%,–
CC(C)OCCCNc1ncnc2c1[nH]c1ccc(F)cc12,–,12.6 µM (active)
Cc1ccc(C(=O)NNC(=O)CSc2nnc3ccccn23)cc1,-0.421%,–
CN(CC(=O)Nc1cccc(F)c1)C(=O)C1CSC2(C)CCC(=O)N12 (configuration not stated),6.19%,–
COc1cc(CNC2CCCC2)c(Br)cc1OCc1ccccc1,–,5.62 µM (active)
CN(c1ccccc1)S(=O)(=O)c1cccc(NC(=O)Cc2c(F)cccc2Cl)c1,–,8.91 µM (active)
O=C(O)C1C2C=CC(O2)C1C(=O)Nc1ccccn1 (configuration not stated),21%,–
CC(CN1CCOCC1)c1ccccc1 (configuration not stated),10.7%,–
Cc1ccc(NC(=O)CSCC(=O)Nc2sccc2C#N)cc1,7.78%,–
O=C(CCNC(=O)c1ccccc1Cl)NN=Cc1ccco1,16%,–

Compound,"activity change, negative = inhibition",Potency
CCOC(=O)C(C)n1cnc2sc(C)c(C)c2c1=O (configuration not stated),1.73%,–
COc1ccc(-n2c(-c3ccc(OC)c(OC)c3)n[nH]c2=S)cc1,5.22%,–
CCOc1ccc(C(=O)Nc2ccc(S(=O)(=O)Nc3cc(C)on3)cc2)cc1,–,1.12 µM (active)
COc1ccc(S(=O)(=O)N2CCN(C(=S)NCC3CCCO3)CC2)cc1OC (configuration not stated),-3%,–
O=S(=O)(c1ccccc1)N1CCC(c2ccccc2)CC1,4.33%,–
COc1ccccc1N1CCN(C(=O)C2Cc3ccccc3CN2C(=O)c2ccco2)CC1 (configuration not stated),24%,–
COCCN(C(=O)C(C)N1C(=O)c2ccccc2C1=O)c1c(N)n(CC(C)C)c(=O)[nH]c1=O (configuration not stated),30.2%,–
COc1ccc(COC(=O)c2n[nH]c3ccccc23)cc1F,-17.8%,–
Cc1cc(Cl)ccc1OCCCC(=O)NCc1ccncc1,-2.45%,–
COc1ccc(Br)cc1CN(C)C(=O)C1CC(=O)N(C2CCCC2)C1 (configuration not stated),-3.77%,–
COc1ccccc1-n1cnc2cc(NS(=O)(=O)c3ccccc3)ccc21,–,22.4 µM (active)
COc1ccc(S(=O)(=O)N2CCOC23CCN(S(=O)(=O)c2ccc([N+](=O)[O-])cc2)CC3)cc1,-26.6%,–
Cc1onc(NC(=O)c2ccc([N+](=O)[O-])o2)c1Br,12.3%,–
Cc1cc(C)c(-c2c(O)c3ccccc3n(C)c2=O)c(C)c1,–,11.2 µM (active)
CC1(C)C[C@H]2C3=CCC4[C@@]5(C)CC[C@H](O)[C@](C)(CO)C5CC[C@@]4(C)[C@]3(C)C[C@@H](O)[C@@]2(CO)[C@@H](O)[C@@H]1O (some centres not stated),8.47%,–
COc1ccc(Nc2ccc3ccccc3c2)cc1,-3.86%,–
